About 8,800 targets were measured; listed, in parts, are those with a hit and a random draw of the rest. About 0.5% of all pairs of compound and target were hits.
How the values were obtained:
Assay in all cases: log2 fold change, soluble protein after heating vs DMSO (PISA); higher = thermal stabilisation; K562 lysate, 10 uM; active = over 0.2 and 3.5 SD of the protein, either way, in both replicates (recomputed)
[1] = compound: C#Cc1cccc(Nc2ncnc3cc(OCCOC)c(OCCOC)cc23)c1 [erlotinib]
Procedure, shortened: (§1)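 To prepare the extract, K562 pellets were dounce-homogenised in PBS pH 7.4 with 1 mM MgCl2, giving crude material at 1 mg/mL protein. This was treated with 10 μM compound for 30 min, then heated in aliquots for 3 min over 48°C-58°C before pooling and addition of NP-40 to 0.5% at 4°C. Centrifugation at 21,000xg for 90 min left soluble protein in the supernatant, which TMTpro 16plex LC-MS/MS quantified with equalised channel sums. Results are log-two fold changes in thermal stability compared with solvent controls, from duplicates.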

[2] = compound: C/C(=N\NC(=O)C1=CC(=CC=C1)S(=O)(=O)N2CCOCC2)/C3=C(C=CC(=C3)Cl)O
Procedure, shortened: as §1

[3] = compound: C1=CC(=CC=C1C2=NC3=C(N2)C=C(C=C3)C(=O)N)OC4=CC=C(C=C4)Cl
Procedure, shortened: as §1

[4] = compound: C1=CC2=C(C=CC(=C2)/C=C\3/C(=O)NC(=NCC4=CC=CS4)S3)N=C1
Procedure, shortened: as §1

[5] = compound: C1=CC2=NC=CN=C2C=C1/C=C/3\C(=O)NC(=O)S3
Procedure, shortened: as §1

[6] = compound: C1=CC=C(C=C1)C2=NC(=C(N2)C3=CC=NC=C3)C4=CC(=C(C=C4)Cl)O
Procedure, shortened: as §1

[7] = compound: C1=CC=C2C(=C1)C3=NNC4=CC=CC(=C43)C2=O
Procedure, shortened: as §1

[8] = compound: C1CCN(C1)C(=O)NC2=CC=CC(=C2)NC3=NC=C(C(=N3)NCCC4=CN=CN4)Br
Procedure, shortened: as §1

[9] = compound: C1CN(CCC1(CC2=CC=C(C=C2)Cl)N)C3=NC=NC4=C3C=CN4
Procedure, shortened: as §1

[10] = compound: C1COCCN1CCN2C3=CC=CC=C3N=C2NC(=O)C4=CC(=CC=C4)[N+](=O)[O-] [IRAK-1-4 Inhibitor I]
Procedure, shortened: as §1

[11] = compound: C=CC(=O)N1CCC[C@@H](n2nc(-c3ccc(Oc4ccccc4)cc3)c3c(N)ncnc32)C1 [ibrutinib]
Procedure, shortened: as §1

[12] = compound: CC(=O)c1cnc2ccc(-c3cc(Cl)c(O)c(Cl)c3)nc2c1N[C@H]1CC[C@H](CN(C)C)CC1
Procedure, shortened: as §1

[13] = compound: CC(C)(C)Cn1c(N)nc2ccc(-c3[nH]c(C(C)(C)C)nc3-c3ccc(F)cc3)nc21 [ralimetinib]
Procedure, shortened: as §1

[14] = compound: CC(C)(O)CC(=O)NCCn1ccc2ncnc(Nc3ccc(Oc4cccc(C(F)(F)F)c4)c(Cl)c3)c21
Procedure, shortened: as §1

[15] = compound: CC(C)C1=C2N=C(C=C(N2N=C1)NCC3=CC=CC=C3)NCCCCCCN
Procedure, shortened: as §1

[16] = compound: CC1=C(C(CC(=O)N1)C2=CC=C(C=C2)C(F)(F)F)C(=O)NC3=C(C=C4C(=C3)C=NN4)F
Procedure, shortened: as §1

[17] = compound: CC1=C(C2=C(C=C1)C(=O)C3=CC=CC=C3N2CCCN)C
Procedure, shortened: as §1

[18] = compound: CC1=C(C=C(C=C1)NC(=O)C2=CC(=CC=C2)C(C)(C)C#N)NC3=CC4=C(C=C3)N=CN(C4=O)C
Procedure, shortened: as §1

[19] = compound: CC1=C(C=C(C=C1)NC(=O)C2=CC(=CC=C2)N(C)C)NC(=O)C3=CC=C(C=C3)O
Procedure, shortened: as §1

[20] = compound: CC1=CC=C(C=C1)SC2=C3C=C(SC3=CN=C2)C(=O)N
Procedure, shortened: as §1

Measured: log2 fold change

MT-CYB (UniProt P00156)
inactive: [1] 0.076 | [2] 0.141 | [3] 0.027 | [4] 0.024 | [5] 0.015 | [6] -0.229 | [7] 0.126 | [8] -0.105 | [9] 0.025 | [10] 0.028 | [11] 0.133 | [12] -0.055 | [13] 0.001 | [14] -0.064 | [15] -0.094 | [16] 0.03 | [17] -0.107 | [18] 0.039 | [19] -0.093 | [20] 0.198

NPM3 (UniProt O75607)
Sequence of UniProt O75607 (O75607 whole entry, looked up): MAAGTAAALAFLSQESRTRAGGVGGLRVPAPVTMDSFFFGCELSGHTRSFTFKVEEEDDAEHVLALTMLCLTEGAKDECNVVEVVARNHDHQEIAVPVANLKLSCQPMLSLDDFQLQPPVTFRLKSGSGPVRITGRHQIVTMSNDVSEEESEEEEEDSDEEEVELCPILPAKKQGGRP
inactive: [1] 0.023 | [2] -0.047 | [3] 0.034 | [4] 0.019 | [5] -0.059 | [6] -0.013 | [7] 0.025 | [8] -0.004 | [9] 0.053 | [10] -0.028 | [11] 0.038 | [12] 0.03 | [13] 0.029 | [14] -0.077 | [15] 0.018 | [16] 0.048 | [17] -0.03 | [18] 0.069 | [19] 0.018 | [20] -0.037

NCK1 (UniProt P16333)
inactive: [1] 0.02 | [2] 0.036 | [3] 0.04 | [4] -0.007 | [5] -0.01 | [6] -0.009 | [7] -0.072 | [8] -0.024 | [9] 0.049 | [10] 0.002 | [11] 0.025 | [12] -0.029 | [13] 0.003 | [14] 0.01 | [15] -0.016 | [16] 0.028 | [17] 0.002 | [18] -0.005 | [19] 0.029 | [20] 0

N6AMT1 (UniProt Q9Y5N5)
Sequence of UniProt Q9Y5N5 (Q9Y5N5 whole entry, looked up, one chain of several): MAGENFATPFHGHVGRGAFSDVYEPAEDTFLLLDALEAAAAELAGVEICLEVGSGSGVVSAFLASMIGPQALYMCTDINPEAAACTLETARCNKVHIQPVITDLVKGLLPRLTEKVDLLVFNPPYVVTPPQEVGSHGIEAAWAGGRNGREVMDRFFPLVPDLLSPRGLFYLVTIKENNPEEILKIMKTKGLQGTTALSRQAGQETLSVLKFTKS
inactive: [1] 0.022 | [2] -0.053 | [3] -0.082 | [4] 0.02 | [5] -0.097 | [6] 0.013 | [7] -0.272 | [8] 0.005 | [9] -0.013 | [10] -0.022 | [11] 0.103 | [12] -0.03 | [13] 0.005 | [14] -0.006 | [15] 0.009 | [16] -0.045 | [17] -0.026 | [18] 0.01 | [19] 0.024 | [20] 0.027

NAP1L5 (UniProt Q96NT1)
Sequence of UniProt Q96NT1 (Q96NT1 whole entry, looked up): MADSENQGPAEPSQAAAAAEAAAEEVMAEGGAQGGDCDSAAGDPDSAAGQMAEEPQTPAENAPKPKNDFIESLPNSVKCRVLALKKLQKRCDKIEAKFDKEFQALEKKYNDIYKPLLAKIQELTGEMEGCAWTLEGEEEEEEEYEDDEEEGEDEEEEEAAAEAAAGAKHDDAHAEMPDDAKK
inactive: [1] -0.003 | [2] -0.023 | [3] 0.017 | [4] -0.014 | [5] -0.014 | [6] 0.084 | [7] -0.116 | [8] -0.057 | [9] 0 | [10] -0.059 | [11] -0.056 | [12] 0.018 | [13] -0.034 | [14] 0.034 | [15] -0.037 | [16] -0.036 | [17] -0.045 | [18] -0.13 | [19] -0.036 | [20] -0.009

MTA3 (UniProt Q9BTC8)
Sequence of UniProt Q9BTC8 (Q9BTC8 whole entry, looked up): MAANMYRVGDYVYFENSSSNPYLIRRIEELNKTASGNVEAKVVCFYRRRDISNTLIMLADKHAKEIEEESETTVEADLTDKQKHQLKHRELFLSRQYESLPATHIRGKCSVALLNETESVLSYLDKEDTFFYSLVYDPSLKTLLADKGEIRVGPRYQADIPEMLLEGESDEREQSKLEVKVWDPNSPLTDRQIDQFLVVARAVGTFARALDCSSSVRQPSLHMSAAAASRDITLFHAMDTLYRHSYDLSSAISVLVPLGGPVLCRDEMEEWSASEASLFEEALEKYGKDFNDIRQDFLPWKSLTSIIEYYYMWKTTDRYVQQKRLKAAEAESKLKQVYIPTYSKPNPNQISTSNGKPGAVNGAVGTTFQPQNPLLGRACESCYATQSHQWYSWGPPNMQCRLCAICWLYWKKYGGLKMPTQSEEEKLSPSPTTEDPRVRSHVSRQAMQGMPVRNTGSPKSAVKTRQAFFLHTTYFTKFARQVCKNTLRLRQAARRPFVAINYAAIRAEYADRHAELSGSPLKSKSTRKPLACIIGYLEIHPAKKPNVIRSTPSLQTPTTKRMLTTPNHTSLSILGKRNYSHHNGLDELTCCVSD
inactive: [1] 0.025 | [2] -0.051 | [3] 0.02 | [4] -0.022 | [5] -0.078 | [6] -0.046 | [7] 0 | [8] 0.004 | [9] 0.025 | [10] 0.012 | [11] -0.048 | [12] -0.023 | [13] 0.009 | [14] 0.062 | [15] 0.01 | [16] -0.047 | [17] 0.031 | [18] -0.053 | [19] -0.052 | [20] -0.018

NDC1 (UniProt Q9BTX1)
Sequence of UniProt Q9BTX1 (Q9BTX1 whole entry, looked up): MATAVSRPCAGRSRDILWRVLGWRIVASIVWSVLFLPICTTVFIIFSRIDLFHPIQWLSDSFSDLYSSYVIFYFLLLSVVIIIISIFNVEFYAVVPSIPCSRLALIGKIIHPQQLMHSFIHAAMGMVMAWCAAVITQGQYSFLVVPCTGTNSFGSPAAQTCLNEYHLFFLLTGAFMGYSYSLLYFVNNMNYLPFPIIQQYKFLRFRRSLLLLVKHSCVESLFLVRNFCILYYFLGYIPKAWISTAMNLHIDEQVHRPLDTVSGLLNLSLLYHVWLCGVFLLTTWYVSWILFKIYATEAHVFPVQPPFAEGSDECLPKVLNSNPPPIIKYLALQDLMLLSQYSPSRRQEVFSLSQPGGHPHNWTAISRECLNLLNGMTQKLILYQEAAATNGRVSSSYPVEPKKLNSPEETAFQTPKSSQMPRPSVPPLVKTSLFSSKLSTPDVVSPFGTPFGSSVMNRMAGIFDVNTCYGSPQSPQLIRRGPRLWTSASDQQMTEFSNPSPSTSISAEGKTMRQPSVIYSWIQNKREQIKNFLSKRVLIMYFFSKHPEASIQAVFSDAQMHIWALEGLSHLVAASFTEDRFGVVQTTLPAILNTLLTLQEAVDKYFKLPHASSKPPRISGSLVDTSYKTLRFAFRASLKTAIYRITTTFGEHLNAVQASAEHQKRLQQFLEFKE
inactive: [1] -0.002 | [2] 0.015 | [3] 0.026 | [4] 0.047 | [5] 0.031 | [6] -0.005 | [7] -0.077 | [8] 0.013 | [9] 0.024 | [10] 0.026 | [11] 0.009 | [12] -0.02 | [13] 0.007 | [14] -0.012 | [15] -0.013 | [16] -0.009 | [17] -0.031 | [18] 0.032 | [19] 0.007 | [20] 0.072

NEDD8 (UniProt Q15843)
Sequence of UniProt Q15843 (Q15843 whole entry, looked up): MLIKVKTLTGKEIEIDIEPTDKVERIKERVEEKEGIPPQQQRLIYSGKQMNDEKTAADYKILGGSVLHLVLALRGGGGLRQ
inactive: [1] 0.018 | [2] -0.019 | [3] 0 | [4] 0.031 | [5] -0.047 | [6] 0.011 | [7] -0.053 | [8] 0.026 | [9] 0.07 | [10] 0 | [11] 0.059 | [12] -0.013 | [13] -0.001 | [14] 0 | [15] 0.011 | [16] -0.01 | [17] 0.005 | [18] 0.077 | [19] 0.025 | [20] -0.029

OAT (UniProt P04181)
inactive: [1] -0.006 | [2] -0.074 | [3] -0.04 | [4] 0.023 | [5] 0.007 | [6] -0.017 | [7] -0.038 | [8] -0.033 | [9] 0.008 | [10] 0.018 | [11] -0.007 | [12] 0.013 | [13] 0.009 | [14] 0.002 | [15] 0 | [16] -0.045 | [17] -0.018 | [18] -0.006 | [19] 0.034 | [20] -0.009

MTHFD1, A0A384N5Y3
inactive: [1] 0.024 | [2] 0.041 | [3] -0.004 | [4] 0.04 | [5] 0.029 | [6] 0.02 | [7] -0.039 | [8] 0.021 | [9] 0.015 | [10] 0.002 | [11] -0.014 | [12] -0.001 | [13] 0.028 | [14] 0.028 | [15] 0.03 | [16] -0.033 | [17] -0.032 | [18] 0.003 | [19] 0.047 | [20] 0.014

MTA1 (UniProt Q13330)
inactive: [1] 0.006 | [2] 0 | [3] 0.013 | [4] 0.017 | [5] -0.036 | [6] 0 | [7] -0.035 | [8] 0.002 | [9] -0.008 | [10] 0.015 | [11] -0.018 | [12] -0.025 | [13] 0.001 | [14] 0.006 | [15] -0.007 | [16] -0.004 | [17] 0 | [18] -0.008 | [19] 0.034 | [20] -0.018

NFKBIB (UniProt Q15653)
inactive: [1] 0.113 | [2] -0.135 | [3] 0 | [4] 0.03 | [5] 0.025 | [6] -0.026 | [7] 0.06 | [8] 0.016 | [9] -0.008 | [10] 0.052 | [11] -0.034 | [12] -0.037 | [13] 0.048 | [14] -0.008 | [15] -0.029 | [16] -0.012 | [17] 0 | [18] 0.033 | [19] 0.06 | [20] -0.037

MYOM1 (UniProt P52179)
Sequence of UniProt P52179 (P52179 whole entry, looked up): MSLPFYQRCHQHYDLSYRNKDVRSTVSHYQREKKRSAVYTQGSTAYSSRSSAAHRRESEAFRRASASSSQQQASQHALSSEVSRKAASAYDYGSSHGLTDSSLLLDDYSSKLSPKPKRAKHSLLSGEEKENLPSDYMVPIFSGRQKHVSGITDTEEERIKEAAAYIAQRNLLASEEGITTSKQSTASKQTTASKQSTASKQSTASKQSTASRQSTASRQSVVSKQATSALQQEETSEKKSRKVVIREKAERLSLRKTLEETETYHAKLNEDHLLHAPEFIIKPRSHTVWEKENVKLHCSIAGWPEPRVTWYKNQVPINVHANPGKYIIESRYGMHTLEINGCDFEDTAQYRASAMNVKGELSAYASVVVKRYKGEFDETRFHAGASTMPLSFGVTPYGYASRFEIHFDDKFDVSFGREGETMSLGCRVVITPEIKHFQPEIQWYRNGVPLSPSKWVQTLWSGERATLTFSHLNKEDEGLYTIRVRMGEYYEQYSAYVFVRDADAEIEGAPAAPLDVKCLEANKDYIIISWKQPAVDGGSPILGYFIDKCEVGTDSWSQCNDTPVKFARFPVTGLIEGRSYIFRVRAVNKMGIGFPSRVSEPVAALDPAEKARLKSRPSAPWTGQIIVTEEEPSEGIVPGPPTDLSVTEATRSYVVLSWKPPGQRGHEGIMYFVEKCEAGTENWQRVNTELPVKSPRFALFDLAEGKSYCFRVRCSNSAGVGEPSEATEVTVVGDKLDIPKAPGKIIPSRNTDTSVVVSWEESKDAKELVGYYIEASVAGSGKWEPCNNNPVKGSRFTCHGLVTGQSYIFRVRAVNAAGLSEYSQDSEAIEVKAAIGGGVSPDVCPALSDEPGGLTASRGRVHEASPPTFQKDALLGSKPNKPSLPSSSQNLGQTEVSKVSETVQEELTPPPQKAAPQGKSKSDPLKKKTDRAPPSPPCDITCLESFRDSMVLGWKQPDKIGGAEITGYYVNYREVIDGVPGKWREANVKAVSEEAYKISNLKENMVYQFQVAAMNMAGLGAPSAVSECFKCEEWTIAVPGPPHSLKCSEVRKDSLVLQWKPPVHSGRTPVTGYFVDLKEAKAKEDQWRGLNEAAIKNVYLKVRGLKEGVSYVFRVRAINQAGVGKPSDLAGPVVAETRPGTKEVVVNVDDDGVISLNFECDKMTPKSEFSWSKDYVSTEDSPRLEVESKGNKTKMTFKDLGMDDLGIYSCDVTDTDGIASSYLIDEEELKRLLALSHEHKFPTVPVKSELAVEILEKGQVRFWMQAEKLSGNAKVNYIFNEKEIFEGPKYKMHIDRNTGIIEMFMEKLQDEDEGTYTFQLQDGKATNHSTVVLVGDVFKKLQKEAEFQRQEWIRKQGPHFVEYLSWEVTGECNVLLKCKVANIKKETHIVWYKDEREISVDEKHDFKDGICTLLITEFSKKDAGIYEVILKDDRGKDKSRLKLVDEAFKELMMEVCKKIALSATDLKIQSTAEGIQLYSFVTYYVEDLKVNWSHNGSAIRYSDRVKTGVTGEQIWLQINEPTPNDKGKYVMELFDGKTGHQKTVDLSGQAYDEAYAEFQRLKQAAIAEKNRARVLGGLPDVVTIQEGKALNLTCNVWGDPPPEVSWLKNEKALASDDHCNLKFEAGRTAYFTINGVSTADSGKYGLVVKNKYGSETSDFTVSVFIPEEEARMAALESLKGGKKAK
inactive: [1] -0.015 | [2] 0.033 | [3] -0.062 | [4] -0.228 | [5] -0.076 | [6] -0.009 | [7] 0.098 | [8] -0.023 | [9] 0.142 | [11] -0.017 | [12] 0.016 | [13] 0.254 | [14] 0.026 | [15] -0.017 | [16] 0.011 | [17] -0.156 | [18] 0.052 | [19] -0.083 | [20] -0.025
active: [10] 0.503

OGFR (UniProt Q9NZT2)
Sequence of UniProt Q9NZT2 (Q9NZT2 whole entry, looked up): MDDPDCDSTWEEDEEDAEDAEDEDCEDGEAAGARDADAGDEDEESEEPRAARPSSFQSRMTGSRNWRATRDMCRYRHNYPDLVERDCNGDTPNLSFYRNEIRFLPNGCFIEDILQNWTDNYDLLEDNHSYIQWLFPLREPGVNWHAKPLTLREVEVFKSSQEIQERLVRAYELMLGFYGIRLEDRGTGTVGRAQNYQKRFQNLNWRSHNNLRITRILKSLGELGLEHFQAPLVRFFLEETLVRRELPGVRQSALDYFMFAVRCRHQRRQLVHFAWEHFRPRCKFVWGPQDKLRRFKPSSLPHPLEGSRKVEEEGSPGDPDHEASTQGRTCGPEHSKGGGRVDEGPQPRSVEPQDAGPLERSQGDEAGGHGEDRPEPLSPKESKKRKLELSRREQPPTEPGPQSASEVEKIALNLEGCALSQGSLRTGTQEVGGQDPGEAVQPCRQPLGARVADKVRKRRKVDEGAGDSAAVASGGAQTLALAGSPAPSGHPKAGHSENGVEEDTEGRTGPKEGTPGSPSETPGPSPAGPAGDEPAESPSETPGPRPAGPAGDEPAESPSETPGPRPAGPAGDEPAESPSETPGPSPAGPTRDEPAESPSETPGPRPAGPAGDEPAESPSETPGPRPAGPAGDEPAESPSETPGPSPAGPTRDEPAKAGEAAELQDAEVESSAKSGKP
inactive: [1] 0.023 | [2] 0.023 | [3] 0.018 | [4] -0.015 | [5] -0.012 | [6] -0.011 | [7] -0.027 | [8] -0.01 | [9] 0.038 | [10] -0.012 | [11] -0.012 | [12] 0.02 | [13] 0.007 | [14] -0.011 | [15] -0.008 | [16] 0.001 | [17] -0.016 | [18] -0.027 | [19] -0.003 | [20] 0.002

MYH11 isoform 2 (UniProt P35749)
inactive: [1] -0.015 | [2] 0.035 | [3] 0.027 | [4] -0.002 | [5] -0.092 | [6] 0.142 | [7] -0.038 | [8] -0.036 | [9] 0.047 | [10] 0.013 | [11] -0.051 | [12] -0.011 | [13] -0.094 | [14] -0.043 | [15] 0.013 | [16] -0.019 | [17] -0.007 | [18] -0.043 | [19] 0 | [20] -0.004

NUMBL (UniProt Q9Y6R0)
Sequence of UniProt Q9Y6R0 (Q9Y6R0 whole entry, looked up): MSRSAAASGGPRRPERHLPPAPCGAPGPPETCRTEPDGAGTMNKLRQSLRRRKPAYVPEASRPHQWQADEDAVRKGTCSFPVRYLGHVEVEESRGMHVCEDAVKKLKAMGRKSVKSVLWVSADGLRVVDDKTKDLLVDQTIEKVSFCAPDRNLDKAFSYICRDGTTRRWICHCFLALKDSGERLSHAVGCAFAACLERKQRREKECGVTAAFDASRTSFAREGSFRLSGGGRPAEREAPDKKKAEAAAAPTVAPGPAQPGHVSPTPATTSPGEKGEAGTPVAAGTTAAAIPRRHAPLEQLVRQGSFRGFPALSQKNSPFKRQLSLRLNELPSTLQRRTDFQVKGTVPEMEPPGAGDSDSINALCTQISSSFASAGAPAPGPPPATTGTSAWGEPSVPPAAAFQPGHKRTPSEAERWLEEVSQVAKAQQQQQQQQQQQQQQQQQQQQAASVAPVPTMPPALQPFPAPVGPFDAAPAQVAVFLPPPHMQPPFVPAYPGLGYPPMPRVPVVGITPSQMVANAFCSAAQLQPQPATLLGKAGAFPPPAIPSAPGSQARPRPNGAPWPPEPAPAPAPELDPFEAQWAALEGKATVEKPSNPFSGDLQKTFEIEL
inactive: [1] 0.031 | [2] 0.028 | [3] 0.175 | [4] -0.244 | [5] -0.025 | [6] -0.007 | [7] -0.038 | [8] -0.095 | [9] -0.045 | [10] -0.084 | [11] 0.047 | [12] -0.023 | [13] -0.009 | [14] 0.028 | [15] 0.07 | [16] 0.071 | [17] -0.081 | [18] 0.076 | [19] 0.058 | [20] -0.008

Source: the supplement of paper PMC10849652
